Experimental data published in PubChem BioAssay.
Activity calls are given as the source filed them.

Tests used:
[1] = small molecules captured by biotinylated probe aFSTL3 – biochemical, small-molecule microarray, fluorescence 635/667, stem cell growth factor project, primary screen (AID 1064); settings: higher = more signal;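 further: measures binding of the biotinylated anti-FSTL3 antibody to printed compounds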
[2] = binders from COS7 lysate, DM2A8 probe, primary screen, torsin A project, cell lysate, small-molecule microarray, fluorescence 635/667 (AID 1065); settings: higher = more signal, COS7 lysate expressing mutant human TOR1A
[3] = small molecules captured by biotinylated probe aFGF2 – biochemical, small-molecule microarray, fluorescence 635/667, stem cell growth factor project, primary screen (AID 1067); settings: higher = more signal;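 further: measures binding of biotinylated aFGF2 protein to printed compounds on slides; z-score merges feature fluorescence and signal-to-noise across triplicate slides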
[4] = small molecules captured by biotinylated probe aFGF10 – biochemical, small-molecule microarray, fluorescence 635/667, stem cell growth factor project, primary screen (AID 1071); settings: higher = more signal;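 further: score merges 667 nm spot intensity and signal to noise from triplicate slides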
[5] = target: Neurogenic locus notch homolog protein 2 (Homo sapiens) (UniProt Q04721); assay: small molecules binding Notch2 protein – biochemical, small-molecule microarray, 635 nm fluorescence, stem cell growth factors, primary screen (AID 1073); settings: higher = more signal
[6] = target: Pro-neuregulin-1, membrane-bound isoform (Homo sapiens) (UniProt Q02297); assay: small molecules binding neuregulin-1 protein – biochemical, small-molecule microarray, fluorescence 635/667, psychiatric disease protein project, primary screen (AID 1075); settings: NRG1 binding, 635 nm fluorescence, higher = more signal;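 further: score combines 667 nm spot fluorescence with signal to noise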
[7] = system: Neuregulin-1 EGF-like domain; assay: small molecules binding NRG1 EGF domain – biochemical, small-molecule microarray, 635 nm fluorescence, primary screen (AID 1081); settings: higher = more signal;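 further: binding of the protein to compounds printed on small-molecule microarray slides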
[8] = FRG1 expression reporter modulators in myotubes – cell-based, C2C12 myotubes, firefly/Renilla luciferase, luminescence, FRG1 inhibition for FSHD, primary screen (AID 1084); settings: FRG1 promoter luciferase, higher = more signal, called active from +8 up or from −8 down
[9] = small molecules captured by biotinylated probe aFST – biochemical, small-molecule microarray, fluorescence 635/667, stem cell growth factor project, primary screen (AID 1086); settings: higher = more signal;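 further: score merges 667 nm fluorescence with signal-to-noise of each printed compound spot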
[10] = binders of probe aHhip on microarray, primary screen, stem cell growth factor project, biochemical, small-molecule microarray, fluorescence 635/667 (AID 1087); settings: higher = more signal;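 further: score merges spot fluorescence at 667nm with spot signal to noise ratio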
[11] = system: PRMT1 (protein arginine N-methyltransferase 1); assay: small molecules binding arginine methyltransferase PRMT1 – biochemical, small-molecule microarray, 635 nm fluorescence, primary screen (AID 1088); settings: higher = more signal;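 further: binding of Prmt1 protein to compounds spotted on small-molecule microarray slides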
[12] = growth effects on S. cerevisiae YJM789 – YJM789 clinical isolate, OD600, 24 h, basal, primary screen (AID 1089); settings: higher = more signal, called active from +8 up or from −8 down;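 further: growth of clinical yeast isolate S. cerevisiae YJM 789 seeded 1000 cells per well; test concentration not given here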
[13] = S. pombe growth modifiers, basal conditions – strain 972, OD600, 24 h, no modulator, primary screen (AID 1090);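 further: basal condition with compound alone and no growth modifier present; test concentration not given here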; settings: S. pombe 972 growth, higher = more signal, called active from +8 up or from −8 down
[14] = budding yeast growth modifiers under rapamycin – strain BY4716, OD600, 96 h, primary screen (AID 1091); further: test concentration not given here; settings: S. cerevisiae BY4716 + rapamycin, higher = more signal, called active from +8 up or from −8 down
[15] = target: Torsin-1A-interacting protein 2 (Homo sapiens) (UniProt Q8NFQ8); assay: small molecules binding lysate-expressed LULL1 – cell lysate, human LULL1 lysate, 635/667 nm fluorescence, primary screen (AID 1092); settings: small-molecule microarray, hLULL1 lysate binding, 635 nm fluorescence; higher = more signal;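 further: probe is lysate of COS7 cells overexpressing human LULL1; score merges per-feature 667 nm fluorescence with signal-to-noise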
[16] = optical density change of DRC41 E. coli – strain DRC41, OD650, 24 h, E. coli filamentation project, primary screen (AID 1093);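 further: MC1000 strain lacking acrAB efflux and sulA so SOS filamentation is blocked; test concentration not given here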; settings: E. coli DRC41 growth, higher = more signal, called active from +8 up or from −8 down
[17] = probe aLefty2 binding to arrayed compounds – biochemical, biotinylated probe, 635/667 nm fluorescence, primary screen (AID 1094); settings: small-molecule microarray, higher = more signal;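 further: score merges spot fluorescence near 667 nm with spot signal-to-noise ratio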
[18] = system: Noggin (protein binding on small-molecule microarray); assay: small molecules binding Noggin protein – biochemical, 635/667 nm fluorescence, primary screen (AID 1095); settings: 635 nm fluorescence, higher = more signal;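 further: score merges 667 nm feature fluorescence with signal to noise over triplicate slides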
[19] = target: Neurogenic locus notch homolog protein 3 (Homo sapiens) (UniProt Q9UM47); assay: small molecules binding NOTCH3 protein – biochemical, 635/667 nm fluorescence, primary screen (AID 1096); settings: small-molecule microarray, 635 nm fluorescence, higher = more signal
[20] = probe aEGFR binding to arrayed compounds – biochemical, biotinylated probe, 635/667 nm fluorescence, primary screen (AID 1097); settings: small-molecule microarray, higher = more signal;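 further: probe is a biotinylated anti-EGFR antibody binding compounds printed on slides; score combines fluorescence near 667 nm and signal to noise of each spot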

Neurogenic locus notch homolog protein 2 (Homo sapiens), sequence (Q04721 whole entry, looked up, canonical isoform): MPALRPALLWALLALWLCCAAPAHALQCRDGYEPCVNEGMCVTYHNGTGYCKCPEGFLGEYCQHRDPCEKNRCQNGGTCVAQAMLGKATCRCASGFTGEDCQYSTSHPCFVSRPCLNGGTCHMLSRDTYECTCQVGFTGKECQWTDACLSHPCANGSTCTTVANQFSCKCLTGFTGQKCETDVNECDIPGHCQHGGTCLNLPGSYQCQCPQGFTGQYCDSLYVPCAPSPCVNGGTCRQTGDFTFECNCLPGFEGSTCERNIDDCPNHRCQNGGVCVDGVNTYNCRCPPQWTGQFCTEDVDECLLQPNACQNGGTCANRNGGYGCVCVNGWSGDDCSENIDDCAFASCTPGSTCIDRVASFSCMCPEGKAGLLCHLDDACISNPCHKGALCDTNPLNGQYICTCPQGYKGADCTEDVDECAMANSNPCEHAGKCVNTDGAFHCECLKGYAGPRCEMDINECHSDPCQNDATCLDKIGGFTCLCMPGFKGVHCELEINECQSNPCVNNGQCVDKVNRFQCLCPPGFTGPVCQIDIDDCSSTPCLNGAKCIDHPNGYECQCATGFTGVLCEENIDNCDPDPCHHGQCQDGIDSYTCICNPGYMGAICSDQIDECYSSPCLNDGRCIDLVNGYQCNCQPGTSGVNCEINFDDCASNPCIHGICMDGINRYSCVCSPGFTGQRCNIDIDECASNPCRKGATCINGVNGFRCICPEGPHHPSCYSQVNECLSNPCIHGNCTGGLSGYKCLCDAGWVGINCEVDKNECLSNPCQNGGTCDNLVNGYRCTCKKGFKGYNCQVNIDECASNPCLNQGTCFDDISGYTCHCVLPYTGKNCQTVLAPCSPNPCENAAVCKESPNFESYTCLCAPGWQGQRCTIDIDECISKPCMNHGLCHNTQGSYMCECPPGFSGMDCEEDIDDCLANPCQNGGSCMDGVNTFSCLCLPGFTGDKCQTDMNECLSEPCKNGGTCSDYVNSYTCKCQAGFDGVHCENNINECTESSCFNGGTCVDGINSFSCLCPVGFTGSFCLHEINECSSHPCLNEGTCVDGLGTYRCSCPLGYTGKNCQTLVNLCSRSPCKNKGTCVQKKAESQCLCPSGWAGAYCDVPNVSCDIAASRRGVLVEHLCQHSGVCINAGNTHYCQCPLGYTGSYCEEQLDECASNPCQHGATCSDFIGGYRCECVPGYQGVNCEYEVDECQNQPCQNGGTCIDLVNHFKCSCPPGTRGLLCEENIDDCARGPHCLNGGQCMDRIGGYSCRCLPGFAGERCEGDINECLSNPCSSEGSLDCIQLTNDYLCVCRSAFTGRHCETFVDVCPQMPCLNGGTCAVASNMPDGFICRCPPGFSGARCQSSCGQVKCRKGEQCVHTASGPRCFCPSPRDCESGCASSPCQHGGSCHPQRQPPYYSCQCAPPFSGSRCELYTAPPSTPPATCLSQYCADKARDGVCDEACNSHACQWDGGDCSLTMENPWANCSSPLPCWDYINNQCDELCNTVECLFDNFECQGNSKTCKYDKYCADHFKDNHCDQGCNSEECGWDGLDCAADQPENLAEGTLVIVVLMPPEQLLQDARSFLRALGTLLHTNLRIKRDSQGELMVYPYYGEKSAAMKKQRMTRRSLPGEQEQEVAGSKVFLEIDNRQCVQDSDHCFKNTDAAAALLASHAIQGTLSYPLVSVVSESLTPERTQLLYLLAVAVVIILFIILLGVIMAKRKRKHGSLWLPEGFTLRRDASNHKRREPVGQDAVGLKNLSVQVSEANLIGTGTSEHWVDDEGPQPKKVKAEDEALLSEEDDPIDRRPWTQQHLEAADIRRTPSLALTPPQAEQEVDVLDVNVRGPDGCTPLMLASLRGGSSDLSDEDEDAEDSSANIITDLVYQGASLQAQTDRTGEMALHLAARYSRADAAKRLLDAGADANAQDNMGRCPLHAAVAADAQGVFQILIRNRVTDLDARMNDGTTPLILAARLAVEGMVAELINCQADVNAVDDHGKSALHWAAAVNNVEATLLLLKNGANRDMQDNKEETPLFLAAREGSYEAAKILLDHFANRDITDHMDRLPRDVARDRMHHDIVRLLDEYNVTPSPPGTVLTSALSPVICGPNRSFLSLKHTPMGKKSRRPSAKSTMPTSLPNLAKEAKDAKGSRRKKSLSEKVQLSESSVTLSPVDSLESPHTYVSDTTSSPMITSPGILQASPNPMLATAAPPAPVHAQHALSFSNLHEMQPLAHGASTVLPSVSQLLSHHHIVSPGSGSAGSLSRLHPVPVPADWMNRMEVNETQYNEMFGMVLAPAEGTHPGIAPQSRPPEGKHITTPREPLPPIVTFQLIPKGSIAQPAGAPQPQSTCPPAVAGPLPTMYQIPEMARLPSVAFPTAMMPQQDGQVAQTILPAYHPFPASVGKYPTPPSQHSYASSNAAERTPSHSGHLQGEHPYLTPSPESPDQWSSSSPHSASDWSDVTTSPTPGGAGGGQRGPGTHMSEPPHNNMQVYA
Pro-neuregulin-1, membrane-bound isoform (Homo sapiens), sequence (Q02297 whole entry, looked up, the tested form may be a part, canonical isoform): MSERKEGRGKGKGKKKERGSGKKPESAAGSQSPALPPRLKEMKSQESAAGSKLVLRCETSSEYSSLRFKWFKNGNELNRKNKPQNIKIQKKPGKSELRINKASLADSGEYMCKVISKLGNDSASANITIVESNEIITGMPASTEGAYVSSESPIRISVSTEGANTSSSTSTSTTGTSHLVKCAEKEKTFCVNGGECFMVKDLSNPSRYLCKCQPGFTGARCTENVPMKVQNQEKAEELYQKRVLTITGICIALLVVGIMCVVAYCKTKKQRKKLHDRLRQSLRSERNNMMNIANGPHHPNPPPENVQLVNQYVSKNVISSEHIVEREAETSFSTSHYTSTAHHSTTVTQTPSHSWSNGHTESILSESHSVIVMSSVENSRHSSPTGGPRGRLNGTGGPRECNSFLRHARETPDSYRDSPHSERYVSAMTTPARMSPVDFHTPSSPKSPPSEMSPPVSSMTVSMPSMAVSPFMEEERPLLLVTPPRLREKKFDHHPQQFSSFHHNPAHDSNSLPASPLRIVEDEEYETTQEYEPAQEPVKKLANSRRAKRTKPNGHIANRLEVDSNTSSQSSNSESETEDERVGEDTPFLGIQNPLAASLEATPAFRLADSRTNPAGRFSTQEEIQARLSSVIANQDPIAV
Torsin-1A-interacting protein 2 (Homo sapiens), sequence (Q8NFQ8 whole entry, looked up): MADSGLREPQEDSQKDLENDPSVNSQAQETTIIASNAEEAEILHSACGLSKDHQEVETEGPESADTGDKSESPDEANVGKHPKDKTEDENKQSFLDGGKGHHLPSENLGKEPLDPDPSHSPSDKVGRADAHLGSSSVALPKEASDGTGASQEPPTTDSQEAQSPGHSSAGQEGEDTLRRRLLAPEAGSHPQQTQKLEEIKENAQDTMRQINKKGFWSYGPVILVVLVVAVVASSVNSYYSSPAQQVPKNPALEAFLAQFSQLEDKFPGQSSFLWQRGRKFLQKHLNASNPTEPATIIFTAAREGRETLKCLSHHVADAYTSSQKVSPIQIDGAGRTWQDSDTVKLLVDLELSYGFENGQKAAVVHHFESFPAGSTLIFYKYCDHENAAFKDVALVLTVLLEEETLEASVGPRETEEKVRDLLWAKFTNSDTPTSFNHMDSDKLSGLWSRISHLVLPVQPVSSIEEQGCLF

SMILES	composite z-score [1]	composite z-score [2]	composite z-score [3]	composite z-score [4]	composite z-score [5]	composite z-score [6]	composite z-score [7]	z-score [8]	composite z-score [9]	composite z-score [10]	composite z-score [11]	z-score [12]	z-score [13]	z-score [14]	composite z-score [15]	z-score [16]	composite z-score [17]	composite z-score [18]	composite z-score [19]	composite z-score [20]
C=CCN1C(=O)[C@]2(CC=C)N=C(c3ccc(OCCCO)cc3)O[C@@H]2c2ccccc21	0.967	0.194	0.123	0.0547	1.05	1.03	1.26	-1.86 (inactive)	0.61	0.0327	1.45	-1.76 (inactive)	-2.79 (inactive)	0.164 (inactive)	3.13	1.02 (inactive)	0.266	1.33	1.08	0.038
CC=CC(O)C1C=CC2C(=O)N(C)C(=O)C2N1Nc1ccc([N+](=O)[O-])cc1[N+](=O)[O-] (stereo not given)	0.028	-0.183	-0.185	-0.0156	-0.346	1.2	1.29	0.639 (inactive)	-0.441	0.312	0.0758	0.837 (inactive)	0.325 (inactive)	1.67 (inactive)	3.57	-1.06 (inactive)	-0.0478	-0.448	-0.44	-0.342
C=C1C2CC3C(=C4C(CO[C@@H]4[C@H]4CCCN4S(=O)(=O)c4ccccc4[N+](=O)[O-])C4C(=O)N(C)C(=O)C34)CC2C(=O)N1C (stereo not given in full)	-0.431	0.315	-0.125	0.36	0.574	1.12	0.0641	0.581 (inactive)	0.174	0.0024	0.627	-0.0815 (inactive)	-4.92 (inactive)	-0.824 (inactive)	0.303	-0.509 (inactive)	-0.139	0.082	0.22	0.106
